Results on eight compounds are retold here after PubChem BioAssay (NCI).

Some test systems named below: NCI-H23 lung; NCI-H226 lung; NCI-H322M lung; NCI-H460 lung; HOP-92 NSCLC; NCI-H522 lung; A549/ATCC NSCLC; 786-0 renal; DU-145 prostate; K-562 leukemia; MALME-3M melanoma; MDA-MB-231 breast; RXF 393 renal; SF-268 CNS; SF-295 CNS; SF-539 CNS; UACC-257 melanoma; M14 melanoma; COLO 205 colon; HOP-62 NSCLC.
What all share (assay): NCI-60 one-dose screen, 48 h (100 = growth as untreated, 0 = no growth, -100 = all killed)
What all share (conditions): 10 µM

The panel holds about 83,000 compounds, 20% with a hit somewhere; the sample as a whole holds those more often.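 Treatment: one concentration, 48 hours, 96-well format. Scoring: percent growth, with anything below 10 considered active.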 Unmarked numbers belong to inactive results. Calls of active or inactive are those of the source.

Take `COc1cc(/C=C/C(=O)c2cc(OC)c(OC)c(OC)c2)ccc1Oc1nc(Nc2ccc(F)cc2)nc(N(C)C)n1`: the growth is -23.7% (active) with NCI-H23 lung; 17.9% in the test on NCI-H226 lung; 9.59% (active) in the test on NCI-H322M lung; -23% (active) with NCI-H460 lung; -42.3% (active) in the test with HOP-92 NSCLC; -82.7% (active) with NCI-H522 lung. The growth in the test with A549/ATCC NSCLC is -48.3% (active); in the test with 786-0 renal, -94.1% (active); with DU-145 prostate, -35.8% (active); in the test on K-562 leukemia it was 2.36% (active); in the test on MALME-3M melanoma it was -40.3% (active); in the test on MDA-MB-231 breast it was -60% (active). In addition, the growth is -74.9% (active) with RXF 393 renal; 27.7% in the test with SF-268 CNS; -55.2% (active) with SF-295 CNS; -80.6% (active) with SF-539 CNS; -30.5% (active) with UACC-257 melanoma; -27.5% (active) in the test on M14 melanoma.

As to `Cc1ccc(/C=C/C(=O)c2ccc(S(=O)(=O)NCCNc3nc(Nc4ccc(F)cc4)nc(N(C)C)n3)cc2)cc1`, the growth in the test on NCI-H23 lung was 36.5%; with NCI-H226 lung, -1.6% (active); with NCI-H322M lung, 48.5%; in the test with NCI-H460 lung it was 0.319% (active); in the test on HOP-92 NSCLC it was -18.2% (active); with NCI-H522 lung it was 71.3%. Besides, the growth in the test on A549/ATCC NSCLC is 41.3%; with 786-0 renal, -32% (active); in the test with COLO 205 colon, 35.4%; in the test with DU-145 prostate, 30%; in the test on K-562 leukemia it was 12.2%; in the test with MALME-3M melanoma, 69.1%. Also, the growth with MDA-MB-231 breast was 38.6%; in the test on SF-268 CNS it was 34.6%; in the test on SF-295 CNS, 37.7%; in the test with SF-539 CNS, 41.6%; in the test with UACC-257 melanoma, 61.2%; in the test on M14 melanoma, 14.6%.

With `N#Cc1c(-c2ccc(Cl)cc2)cc(-c2ccccc2)nc1OCc1ccccc1`, the growth with NCI-H23 lung was 76.7%; in the test with NCI-H226 lung, 74.7%; with NCI-H322M lung, 96.6%; in the test on NCI-H460 lung, 51.9%; in the test with HOP-92 NSCLC, 90.8%; with NCI-H522 lung, 69.3%. Also, the growth in the test on A549/ATCC NSCLC is 73.8%; in the test on 786-0 renal, 107%; with COLO 205 colon, 106%; with DU-145 prostate, 90.7%; in the test on K-562 leukemia, 45%; in the test with MALME-3M melanoma, 102%. Besides, the growth was 80.2% in the test with MDA-MB-231 breast; 92.9% with SF-268 CNS; 66.2% with SF-295 CNS; 75.2% in the test on SF-539 CNS; 80.6% in the test on UACC-257 melanoma; 90.9% in the test on M14 melanoma.

Consider `Nc1n[nH]c2cccc(C#Cc3cccc(NC(=O)Nc4cc(C(F)(F)F)cc(C(F)(F)F)c4)c3)c12`, for which the growth in the test on NCI-H23 lung was -88.4% (active); in the test with NCI-H226 lung it was -52.6% (active); in the test on NCI-H322M lung it was -22.4% (active); with NCI-H460 lung, -56.8% (active); in the test with HOP-92 NSCLC, -71.5% (active); in the test with NCI-H522 lung it was -58.4% (active). The growth in the test on A549/ATCC NSCLC was -35.3% (active); in the test with 786-0 renal it was -20.3% (active); in the test with COLO 205 colon, -77.5% (active); in the test on DU-145 prostate it was 7.02% (active); in the test with K-562 leukemia it was -57.4% (active); with MALME-3M melanoma it was -67.6% (active). Moreover, the growth in the test on MDA-MB-231 breast was -93.4% (active); with RXF 393 renal, -70.9% (active); in the test with SF-268 CNS, -2.88% (active); with SF-295 CNS it was -75.3% (active); in the test on SF-539 CNS it was -73% (active); in the test with UACC-257 melanoma it was -57.3% (active). Moreover, the growth in the test with M14 melanoma is -9.94% (active).

As to `CCCCCCCCCCCCCCCCCCCC(=O)NCCc1c[nH]c2ccc(OC(=O)CCCC(=O)OCCOOCCOOCCOOCCOOCCOOCCOOCCOOCCOOCCOOCCOOCCOOCCOC)cc12`, the growth is 59.7% in the test on NCI-H23 lung; 52.9% in the test with NCI-H226 lung; 109% in the test with NCI-H322M lung; 50.4% in the test on NCI-H460 lung; -82.9% (active) in the test on NCI-H522 lung; 42.3% in the test on A549/ATCC NSCLC. Also, the growth with 786-0 renal is 83.9%; in the test with COLO 205 colon it was 117%; with DU-145 prostate, 39.8%; in the test with K-562 leukemia, 2.22% (active); in the test on MALME-3M melanoma, 102%; in the test on MDA-MB-231 breast it was 44.5%. In addition, the growth in the test with RXF 393 renal is 91.3%; in the test with SF-268 CNS, 16.7%; in the test on SF-295 CNS, 13.3%; in the test with SF-539 CNS it was -32.9% (active); in the test on UACC-257 melanoma, 92.5%; with M14 melanoma, 56.4%.

Regarding `COc1cccc(C(N)=Nc2ccc(OCCCCCCn3cncn3)cc2)c1`, the growth in the test on NCI-H23 lung is 21.1%; in the test with NCI-H322M lung, 60.5%; in the test on HOP-62 NSCLC it was 20.7%; with NCI-H460 lung it was 28.1%; in the test on HOP-92 NSCLC, 79.3%; in the test on NCI-H522 lung it was -2.45% (active). The growth in the test on A549/ATCC NSCLC was 26.5%; in the test with 786-0 renal it was 40.9%; in the test on DU-145 prostate it was 33%; in the test on MALME-3M melanoma, 43.4%; in the test on MDA-MB-231 breast, 13.6%; in the test with SF-268 CNS, 68.9%. Further, the growth was -31.3% (active) with SF-539 CNS and 56% in the test on UACC-257 melanoma.

As to `O=C(CSc1nnc(-c2c[nH]c3ccccc23)n1-c1ccccc1)c1ccc(Cl)cc1`, the growth in the test with NCI-H23 lung is 40.8%; with NCI-H226 lung it was 17.6%; in the test with NCI-H322M lung it was 58.7%; in the test with NCI-H460 lung, 60.1%; in the test on HOP-92 NSCLC, 65%; with NCI-H522 lung, 67%. Further, the growth is 37.5% in the test on A549/ATCC NSCLC; 44.9% with 786-0 renal; 42.6% in the test on COLO 205 colon; 88.4% in the test on DU-145 prostate; 69% with K-562 leukemia; 64% in the test on MALME-3M melanoma. The growth is 51.7% with MDA-MB-231 breast; 69.4% in the test with SF-268 CNS; 55% in the test with SF-295 CNS; 49.5% in the test on SF-539 CNS; 72.3% in the test on UACC-257 melanoma; 80.6% with M14 melanoma.

In the case of `O=C(c1ccc(-n2c(=O)[nH]c3ccccc3c2=O)cc1)N1CCOCC1`, the growth is 116% in the test on NCI-H23 lung; 99.6% in the test with NCI-H226 lung; 98.7% with NCI-H322M lung; 109% in the test on NCI-H460 lung; 99.8% in the test on HOP-92 NSCLC; 101% in the test with NCI-H522 lung. Besides, the growth in the test on A549/ATCC NSCLC was 119%; in the test with 786-0 renal it was 99.5%; in the test with COLO 205 colon, 110%; with DU-145 prostate, 105%; in the test on MALME-3M melanoma, 97.5%; with MDA-MB-231 breast it was 95.5%. The growth in the test on RXF 393 renal is 127%; in the test on SF-268 CNS, 88.1%; in the test with SF-295 CNS it was 102%; with SF-539 CNS, 93.8%; with UACC-257 melanoma, 127%; in the test with M14 melanoma it was 99.3%.
